Reference: PubChem BioAssay AID1159580 (chemical genetic matrix, 2015)
Among all 5,500 compounds or so, about 2,000 (36%) were called active. Inconclusive results (about 18%) are left out. Cut-off read from the data, not from the text of the source: active = normalized growth mostly below about 0.91 (no sharp cut-off); inconclusive = no clear call, values can overlap the other calls; inactive = mostly above about 0.92. Some of the results follow.

Assay: chemical genetic growth profiling, strain panel (AID 1159580);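 note: tested at 20 µM; growth read once vehicle control cultures reached saturation at 30 °C; 1 = growth at the plate median or of vehicle wells; lower values mean less growth of the strain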
Conditions: S. cerevisiae deletion strains, growth OD

Measured: normalized growth

O=S(=O)(c1cccc2c(Cl)cccc12)N1CCCNCC1
inactive: locus YAL040C, strain CLN3, stronger effect = lower value 0.99 | locus YDR363W, strain ESC2, stronger effect = lower value 1 | locus YER002W, strain NOP16, stronger effect = lower value 0.988 | locus YGR078C, strain PAC10, stronger effect = lower value 0.986 | locus YMR263W, strain SAP30, stronger effect = lower value 1 | locus YNL128W, strain TEP1, stronger effect = lower value 1.01 | locus YNL175C, strain NOP13, stronger effect = lower value 1.03 | locus YNL197C, strain WHI3, stronger effect = lower value 1.03 | locus YNL224C, strain SQS1, stronger effect = lower value 1.01 | locus YOR083W, strain WHI5 (second series), stronger effect = lower value 1.02 | locus YPL241C, strain CIN2, stronger effect = lower value 1
